# Measured values from PubChem BioAssay (NCI).
# The panel holds about 83,000 compounds, 20% with a hit somewhere; the sample as a whole holds those more often.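 Each cell line was grown in a 96-well plate and treated with one concentration of compound for 48 hours. Values below 10 were considered active.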 A number with no mark means an inactive call. The source made the active and inactive calls.
# Test system: SK-MEL-28 melanoma
# Assay: NCI-60 one-dose screen, 48 h (100 = growth as untreated, 0 = no growth, -100 = all killed)
# Details: 10 µM unless noted
# Description: Growth inhibition of the SK-MEL-28 human tumor cell line is measured as a screen for anti-cancer activity. Cells are grown in 96 well plates and exposed to the test compound for 48 hours. Compounds are tested at a single concentration, which is 10^-5 M for most compounds. The reported endpoint is percent growth (GI% or GIPRCNT), where numbers from 0 - 100% represent growth inhibition, and numbers from -100% - 0 represent cell death. For example, a value of 40 represents 60% growth inhibition. A value of 0 means no net growth occurred over the course of the experiment. A value of -40 indicates 40% of cells at the beginning of the experiment died by the end of the experiment. A value of -100 means all cells are dead at the end of the experiment.
# NCI-60 Human Tumor Cell Lines Screen was performed using the standard one-dose NCI protocol, which is described in more detail at https://dtp.cancer.gov/discovery_development/nci-60/default.htm.
# Compounds with GIPRCNT values below 10 were considered active. Activity score was based on GIPRCNT using the following formula: […]
# Score is 0 for GIPRCNT values of 100 or above, 50 for GIPRCNT values of 0, and 100 for GIPRCNT values of -100.
row,Compound,growth
1,CCOC(=O)NC1=NCC(C)(C)S1,99.9%
2,Cc1nn(-c2ccccc2)c(N)c1N=C1NC(=O)/C(=C/c2ccc(Cl)cc2)S1,92.3%
3,COc1cc(NC(C)CCCN)c2nc(C)ccc2c1OC (stereo not given),101%
4,CCOC(=O)c1c(C)oc2ncnc(Nc3ccc(NC(=O)Nc4ccc(CC)cc4)cc3)c12,105%
5,O=P(OCCCl)(OCCCl)C(O)c1ccccc1Cl (stereo not given),113%
6,COc1nc(OC)nc(-c2cc(C(=O)c3ccc(Br)cc3)n3cc(C)cc(C)c23)n1,84.7%
7,CC(=O)OCC(=O)[C@@]1(O)[C@H](C)C[C@H]2[C@@H]3C=C(C)C4=Cc5c(cnn5-c5ccc(F)cc5)C[C@]4(C)[C@H]3[C@@H](O)C[C@@]21C,34.5%
8,Oc1ccccc1/C=N/N=C\c1ccccc1Cl,105%
9,Cc1[nH]n(C(=S)Nc2nc3cc(Cl)c(F)cc3s2)c(=O)c1N=Nc1ccc(F)c(Cl)c1,106%
10,O=C(/C=C/c1ccc(Br)cc1)c1ccccc1,109%
11,CC(C)(C)C(=O)OCOP(=O)(OCOC(=O)C(C)(C)C)C1CC(O)N(O)C1=O (stereo not given),8.22% (active)
12,CCNc1nnc(COc2ccc(CNC(=O)CCCC/C=C/C(C)C)cc2OC)o1,104%
13,CCOC(=O)c1cc(-c2ccc(OC)cc2)[nH]c1NNC(=O)CCOC,114%
14,Nc1ncn([C@@H]2O[C@H](CO)[C@@H](O)C2(F)F)c(=O)n1,78.5%
15,COC(=O)c1ccc2[nH]c(O)c(C(=Nc3ccc(N(C)C(=O)CN4CCN(C)CC4)cc3)c3ccc(CCO)cc3)c2c1,38.3%
16,O=c1oc2ccc3ccccc3c2cc1-c1ccnc2[nH]c(=S)[nH]c(=O)c12,105%
17,COc1cc2c(cc1OC)C(Cc1cc(OC)c(OC)cc1[N+](=O)[O-])=NCC2,92.7%
18,Cc1ccc(C(=O)Nc2ccc(CN3CCN(C)CC3)c(C(F)(F)F)c2)cc1C#Cc1cnc(N)c2ccc(F)cc12,-96.2% (active)
19,CCC(C)(CC)c1ccc(O)c(C)c1,110%
20,Cn1c2c(cc(S(=O)(=O)c3ccccc3)c1=O)CCc1c-2cnn1-c1ccc(Cl)cc1,-36.7% (active)

row,Compound,growth
1,C[C@@H](c1ccc2c(c1)[nH]c1ccc(Cl)cc12)c1nc2ccccc2[nH]1,112%
2,CCCC[N+](C)(N)CCCC,109%
3,CCOC(=O)c1ccc2n1CCCc1cnc(NC(C)=O)nc1-2,99.2%
4,Nc1nc2c(c3ncncc13)C(c1cccc(C(F)(F)F)c1)Cc1ncncc1-2 (stereo not given),63.7%
5,O=C(Nc1ccc(-n2cc(-c3ccncc3)c(-c3ccc(Cl)c(O)c3)n2)cc1)c1ccc(Cl)c(C(F)(F)F)c1,-38.3% (active)
6,O=c1[nH]c2cc(O)ccc2n2cc3c(F)cccc3c12,24.7%
7,CC(O)c1cc[cH-]c1.[Fe+2].c1cc[cH-]c1 (stereo not given),112%
8,CC(C)(C)c1cc(C[P+](c2ccc(Cl)cc2)(c2ccc(Cl)cc2)c2ccc(Cl)cc2)cc(C(C)(C)C)c1O,88%
9,C/C(=N\Nc1ccc(Cl)cn1)c1ccccn1,13.5%
10,COc1cc(-c2cc3cnccc3c3nc(N)c4ccncc4c23)cc(OC)c1OC,75.3%
11,COC(=O)c1ccc2[nH]c(O)c(C(=Nc3ccc(N(C)C(=O)CN4CCN(C)CC4)cc3)c3ccc(OC)cc3)c2c1,32.8%
12,CC1Cc2cc(F)ccc2-n2cccc21 (stereo not given),107%
13,COc1cc(-c2nn(-c3ccc(NC(=O)c4cc(Cl)cc(Cl)c4)cc3)cc2-c2ccncc2)ccc1Cl,85.5%
14,COC(=O)/C(Br)=C/c1c[nH]c2ccc(Br)cc12,105%
15,CC(C)(CNC1CCCCC1)OC(=O)c1ccccc1,114%
16,Clc1ccc(N/N=C(\c2ccccc2)c2ccccn2)nc1,25.4%
17,Cc1c(C(N)=O)sc2c1c(=O)n(Cc1ccccc1)c1nnc(S(C)(=O)=O)n21,96.2%
18,CC[C@H](Nc1ncnc2nc[nH]c12)c1nc2cccc(NCc3ccc(C(=O)NO)nc3)c2c(=O)n1-c1ccccc1,57.6%
19,CC[C@H](Nc1ncnc2nc[nH]c12)c1nc2cccc(NCc3ccc(C(=O)NO)o3)c2c(=O)n1-c1ccccc1,100%
20,COc1ccc2cnc(N)c(C#Cc3cc(C(=O)Nc4ccc(CN5CCN(C)CC5)c(C(F)(F)F)c4)cnc3C)c2c1,-72.5% (active)
